Source: the supplement of paper PMC10849652
The full data set covers some 8,800 targets. This sample favours those with a hit. About 0.5% of all pairs of compound and target were hits.

What was measured:
Assay in all cases: log2 fold change, soluble protein after heating vs DMSO (PISA); higher = thermal stabilisation; K562 lysate, 10 uM; active = over 0.2 and 3.5 SD of the protein, either way, in both replicates (recomputed)
alvocidib = compound: CN1CC[C@H](c2c(O)cc(O)c3c(=O)cc(-c4ccccc4Cl)oc23)[C@H](O)C1 [alvocidib]
Method in brief: (§1)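 Quantification was by TMTpro 16plex LC-MS/MS with equalised channel sums, applied to the supernatant after 21,000xg for 90 min. Samples were crude K562 extract at 1 mg/mL protein in PBS pH 7.4 with 1 mM MgCl2, treated with 10 μM compound for 30 min, heated for 3 min across 48°C-58°C, pooled and brought to 0.5% NP-40 at 4°C. Values are log-two fold changes in thermal stability relative to solvent controls, from duplicates.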

Tubastatin A = compound: CN1CCc2c(c3ccccc3n2Cc2ccc(C(=O)NO)cc2)C1 [Tubastatin A]
Method in brief: as §1

[1] = compound: CNC(=O)C1=CC=CC=C1NC2=NC(=NC=C2Cl)NC3=C(C=C(C=C3)N4CCOCC4)OC
Method in brief: as §1

defactinib = compound: CNC(=O)c1ccc(Nc2ncc(C(F)(F)F)c(NCc3nccnc3N(C)S(C)(=O)=O)n2)cc1 [defactinib]
Method in brief: as §1

[2] = compound: CNc1nc(-c2ccc3c(N)n[nH]c3c2)cc(N2C[C@@H](C(=O)NC3CCCCC3)CC[C@H]2C)n1
Method in brief: as §1

encorafenib = compound: COC(=O)N[C@@H](C)CNc1nccc(-c2cn(C(C)C)nc2-c2cc(Cl)cc(NS(C)(=O)=O)c2F)n1 [encorafenib]
Method in brief: as §1

[3] = compound: COC(=O)[C@H](CCSC)NC(=O)C1=C(C=C(C=C1)NC[C@H](CS)N)C2=CC=CC=C2
Method in brief: as §1

alisertib = compound: COc1cc(Nc2ncc3c(n2)-c2ccc(Cl)cc2C(c2c(F)cccc2OC)=NC3)ccc1C(=O)O [alisertib]
Method in brief: as §1

[4] = compound: COc1cc2nc(-c3cc(F)ccc3O)nc(N[C@@H]3CNC[C@H]3C(C)(C)O)c2cc1OC
Method in brief: as §1

gefitinib = compound: COc1cc2ncnc(Nc3ccc(F)c(Cl)c3)c2cc1OCCCN1CCOCC1 [gefitinib]
Method in brief: as §1

Measured: log2 fold change

RAPGEF2, A0A2R8YGD3
inactive: alvocidib -0.241 | [1] 0.017 | defactinib 0.119 | [2] 0.025 | encorafenib 0.017 | [3] 0.021 | alisertib 0.007 | [4] -0.017 | gefitinib -0.042
active: Tubastatin A 0.236

RDH10 (UniProt Q8IZV5)
UniProt Q8IZV5, sequence (Q8IZV5 whole entry, looked up): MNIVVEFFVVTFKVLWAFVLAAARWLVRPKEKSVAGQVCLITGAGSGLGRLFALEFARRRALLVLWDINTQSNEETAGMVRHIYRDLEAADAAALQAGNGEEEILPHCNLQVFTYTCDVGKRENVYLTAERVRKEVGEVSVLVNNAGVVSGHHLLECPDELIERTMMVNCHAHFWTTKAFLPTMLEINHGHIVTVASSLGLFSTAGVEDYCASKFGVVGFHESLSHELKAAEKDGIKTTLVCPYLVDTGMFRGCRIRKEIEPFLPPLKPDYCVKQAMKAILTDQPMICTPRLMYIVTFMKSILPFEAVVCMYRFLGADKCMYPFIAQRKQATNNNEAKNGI
inactive: alvocidib -0.013 | Tubastatin A 0.015 | [1] 0.069 | defactinib 0.009 | [2] -0.013 | encorafenib -0.001 | alisertib 0.037 | [4] 0.007 | gefitinib -0.004
active: [3] 0.346

RPLP0P6 (UniProt Q8NHW5)
inactive: alvocidib -0.018 | Tubastatin A 0.015 | [1] -0.001 | defactinib -0.014 | [2] 0.023 | encorafenib 0.001 | [3] 0.018 | alisertib 0.004 | [4] 0.023 | gefitinib -0.019

RPL36AL (UniProt Q969Q0)
inactive: alvocidib 0.055 | Tubastatin A -0.056 | [1] 0.023 | defactinib 0.026 | encorafenib 0.03 | [3] -0.08 | alisertib -0.057 | [4] -0.029 | gefitinib -0.07
active: [2] -0.243

SEH1L isoform 1 (UniProt Q96EE3)
UniProt Q96EE3, sequence (Q96EE3 whole entry, looked up): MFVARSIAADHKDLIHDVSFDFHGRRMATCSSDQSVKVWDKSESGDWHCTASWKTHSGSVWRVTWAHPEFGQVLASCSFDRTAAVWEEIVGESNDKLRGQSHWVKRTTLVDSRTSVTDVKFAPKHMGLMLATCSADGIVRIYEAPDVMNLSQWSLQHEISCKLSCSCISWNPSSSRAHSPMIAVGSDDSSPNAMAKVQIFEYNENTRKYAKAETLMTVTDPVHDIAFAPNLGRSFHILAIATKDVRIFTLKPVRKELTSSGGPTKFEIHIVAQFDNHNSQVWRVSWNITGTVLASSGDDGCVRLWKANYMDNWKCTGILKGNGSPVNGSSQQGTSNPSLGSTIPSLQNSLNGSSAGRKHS
inactive: alvocidib -0.042 | Tubastatin A 0 | [1] 0 | defactinib -0.028 | [2] -0.014 | encorafenib -0.007 | [3] -0.077 | alisertib 0.001 | [4] 0.01 | gefitinib -0.004
